Bioassay records (PubChem BioAssay)
Tau fil binding: binders of human tau filaments; P10636; 2% of 71,000 active; Potency, µM (titrated, usually from 57.1 µM); recombinant tau filaments, thioflavin S fluorescence, 15 h; filaments grown with octadecylsulfate alongside compound;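 note: actives lower thioflavin S fluorescence by blocking filaments or displacing dye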
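Tau 2 uM in ThS buffer dispensed; compound added; 60 uM ODS added (finals 1 uM tau, 30 uM ODS); 15 h 37 C; fluor ex450/em510.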
USP2a inhib: USP2a (human) protease inhibition | O75604 | 0.1% of 60,000 active | USP2a enzymatic assay, qHTS inhibition | AID 927 | Potency, µM (top dose mostly 38.3 µM), hits mostly inhibitors; note: nearly all actives have a fitted effect of over 60% in size
Target sequence (O75604 whole entry, looked up): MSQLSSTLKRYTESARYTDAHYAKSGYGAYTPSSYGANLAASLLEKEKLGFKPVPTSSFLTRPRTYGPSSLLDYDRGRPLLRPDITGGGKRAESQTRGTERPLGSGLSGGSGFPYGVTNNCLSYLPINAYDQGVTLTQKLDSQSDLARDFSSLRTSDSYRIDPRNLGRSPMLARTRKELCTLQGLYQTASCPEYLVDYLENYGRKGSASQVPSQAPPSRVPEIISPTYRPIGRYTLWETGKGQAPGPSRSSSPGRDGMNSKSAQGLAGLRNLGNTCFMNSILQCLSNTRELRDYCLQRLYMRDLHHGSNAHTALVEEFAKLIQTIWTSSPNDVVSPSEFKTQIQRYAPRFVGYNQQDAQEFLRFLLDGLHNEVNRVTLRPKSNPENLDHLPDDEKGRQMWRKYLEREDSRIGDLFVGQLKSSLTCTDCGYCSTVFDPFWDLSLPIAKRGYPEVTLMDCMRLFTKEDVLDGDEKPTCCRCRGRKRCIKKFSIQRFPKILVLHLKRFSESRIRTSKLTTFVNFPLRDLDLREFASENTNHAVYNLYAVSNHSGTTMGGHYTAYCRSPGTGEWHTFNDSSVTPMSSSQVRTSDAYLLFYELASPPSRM
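Inhibition is measured in a cell-free coupled assay with 20 nM USP2 core, 20 nM Ub-PLA2 and 20 uM NBD C6-HPC, 2.5 h incubation. Activity normalized to NEM control.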
Hsp90 Hop PPI: changes Hsp90-Hop TPR2A binding signal, up or down; AlphaScreen TPR2A-His6 binding biotin-Hsp90 C-terminal peptide; Potency, µM (series often up to 57 µM); 0.44% of 71,000 active; AID 595; active = well fitted curve in either direction with a large enough effect; inconclusive = small, poorly fitted or top-dose-only effect, or another doubt
ALOX15 inhib: blocks human 15-lipoxygenase activity; purified 15hLO-1, xylenol orange hydroperoxide absorbance; Potency, µM (series often up to 57.1 µM), actives largely listed as inhibitors; AID 887; 1.4% of 74,000 active; P16050; note: nearly all actives have a fitted effect of over 55% in size
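Purified human 15hLO-1 (40 nM) in 25 mM Hepes pH 7.5, 0.01% Triton X-100, preincubated 15 min RT with compound, then 50 uM arachidonic acid for 6 min. Hydroperoxide read by ferrous/xylenol orange, 30 min; 573/405 nm absorbance ratio gave progress.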
Of the large screens only hits and unclear results are named; the others gave an inactive call. Hits are enriched below; roughly 3.2% of the tested compounds scored in any of these assays. Unless noted, calls come from the whole dose curve; as a rule, active = well fitted curve in the direction sought with a large enough effect; inconclusive = small, poorly fitted or top-dose-only effect, or another doubt; inactive = no such curve, though single readings can be large; an effect the other way counts as inactive or inconclusive.

N#CCCn1c(=O)c(-c2cc(F)cc(F)c2)nc2cnc(Oc3cccc(Cl)c3)nc21	none
O=C(OCC(=O)N1CCN(C(=O)c2ccco2)CC1)c1cc(-c2ccccc2)nc2ccccc12	none
N=C(N)SCC(=O)O	none (no result: USP2a inhib)
CCOC(=O)c1c(N2C(=O)C3C4C=CC(O4)C3C2=O)sc2c1CCCC2 (configuration not stated)	ALOX15 inhib 7.9µM
COC(=O)c1cc(CSc2nc3ccc(C)cc3[nH]2)oc1C	none
Cc1cc(/C=C\c2ccc3cc(N(C)C)ccc3[n+]2C)c(C)n1-c1ccccc1	Tau fil binding 3.2µM, Hsp90 Hop PPI inconclusive (no result: ALOX15 inhib)
CN(Cc1ccco1)c1nc(-c2ccccc2Cl)nc2ccccc12	none
COc1cccc(C(=O)NC2CC3CCCC(C2)N3CC(=O)Nc2ccc(N(C)C)cc2)c1 (configuration not stated)	Tau fil binding 13µM, Hsp90 Hop PPI inconclusive
CCOC(=O)C(C)C(C)=O (configuration not stated)	none (no result: USP2a inhib)
O=C(c1cc(-c2ccco2)nn1-c1cccc(Cl)c1)N1CCCCC1	Tau fil binding inconclusive, ALOX15 inhib 7.9µM
O=C(CCN1C(=O)c2ccccc2C1=O)Nn1cnnc1	none
O=c1c(-c2ccc(Cl)cc2)nc2cnc(N3CCOCC3)nc2n1CCc1ccccc1	none
COc1ccc(C(=O)N2CCC3(CCCN(C)C3)CC2)cc1	none
Cc1cc(C(=O)CSc2nnc(-c3ccccc3)n2C)c(C)n1C	none
COc1ccccc1-c1nc(N(C)Cc2ccco2)c2ccccc2n1	Tau fil binding 7.9µM
Cc1[nH]c(C)c(CN(C)C)c1CN(C)C	none (no result: USP2a inhib)
O=C(O)c1cc(-c2ccc3cc4c(cc3c2)OCO4)nc2ccccc12	none (no result: USP2a inhib)
CC(=O)N(C)c1nc(-c2ccc(Cl)cc2)cs1	none
O=C1CCCC/C1=C\Nc1ccc(O)cc1	ALOX15 inhib 20µM
CCc1ccccc1OC[C@@H](O)CN[C@H]1CCCc2ccccc21	Tau fil binding 13µM (no result: USP2a inhib)
CCCCN(C)c1nc(-c2ccco2)c2c(c1C#N)CC(C)(C)OC2	Hsp90 Hop PPI 25µM, ALOX15 inhib inconclusive (no result: USP2a inhib)
Cc1nc(-c2ccccc2)sc1C(N)=O	none
CCOC(=O)C1=C(C)N=c2s/c(=C/c3ccco3)c(=O)n2C1c1cccc(OC)c1 (configuration not stated)	Tau fil binding 3.2µM, ALOX15 inhib 16µM
Ic1ccc2c(c1)N(c1ccccc1)c1cc(Nc3ccc4nc5ccc(I)cc5[n+](-c5ccccc5)c4c3)ccc1N2	Tau fil binding 4µM (no result: USP2a inhib)
COc1ccccc1-c1nc(N(C)C)c2ccccc2n1	Tau fil binding 16µM, ALOX15 inhib inconclusive
O=[N+]([O-])c1cccc2c[nH]nc12	Tau fil binding inconclusive (no result: USP2a inhib)
Nc1ccc(-c2nc3ccc(-c4nc5ccc(N)cc5[nH]4)cc3[nH]2)cc1	USP2a inhib 25µM (no result: Tau fil binding, Hsp90 Hop PPI)
COc1cccc(C(=O)NC2CC3CCCC(C2)N3CC(=O)Nc2ccccc2)c1 (configuration not stated)	Hsp90 Hop PPI inconclusive
CCCN1C[C@@H](CSC)C[C@H]2c3cccc4[nH]cc(c34)C[C@@H]21	none
Nc1c(N2CCCC2)cc(Cl)c2nonc12	Tau fil binding 20µM
COC(=O)C1=NOC2(C=C(Br)C(OC)=C(Br)C2=O)C1 (configuration not stated)	none (no result: Tau fil binding, USP2a inhib, Hsp90 Hop PPI)
CC1=C(/C=C/C(C)=C/C=C/C(C)=C\C=O)C(C)(C)CCC1	Tau fil binding 6.3µM (no result: USP2a inhib)
COc1cc(C2C(C#N)=C(N)Oc3cc(N(C)C)ccc32)cc2c1OCO2 (configuration not stated)	ALOX15 inhib 25µM
COc1cc(S(=O)(=O)NC2CCCCC2)ccc1Cl	Tau fil binding 16µM, ALOX15 inhib inconclusive
CCOC(=O)C1=C(C)N=c2s/c(=C\c3cccn3C)c(=O)n2C1c1cccc(OC)c1OC (configuration not stated)	none
COc1ccc(C2C(C#N)=C(N)Oc3cc(O)ccc32)cc1OC (configuration not stated)	ALOX15 inhib 10µM
COC(=O)[C@@]1(Cc2ccc(OC)cc2)[C@H]2c3cc(C(=O)N(C)C)n(Cc4cc(C)n(C)n4)c3C[C@H]2CN1C(=O)c1ccccc1	none (no result: USP2a inhib, ALOX15 inhib)
O=C1CC(c2ccccc2O)Oc2ccc(O)cc21 (configuration not stated)	none (no result: Tau fil binding, USP2a inhib, Hsp90 Hop PPI)
CC(=O)C1=C(C)NC(SCC(=O)c2ccc(C)cc2)=C(C#N)C1c1ccco1 (configuration not stated)	ALOX15 inhib 13µM (no result: USP2a inhib)
Cc1ccccc1-c1ccc(Nc2ccc(N3CCOCC3)cc2)nn1	Tau fil binding 16µM
CC1=C(/C=C/C(C)=C/C=C/C(C)=C/C=O)C(C)(C)CCC1	Tau fil binding 5µM, ALOX15 inhib inconclusive (no result: USP2a inhib)
Oc1c(Cl)cc(Cl)c(Cl)c1Cl	none (no result: USP2a inhib)
Oc1c(Cl)cc(Cl)cc1Sc1cc(Cl)cc(Cl)c1O	Tau fil binding inconclusive, ALOX15 inhib 16µM
COc1ncc2nc(-c3ccc(F)cc3)c(=O)n(-c3ccccc3)c2n1	none
COc1cc(C2C(C#N)=C(N)Oc3c2oc(CO)cc3=O)ccc1OC(C)C (configuration not stated)	ALOX15 inhib 20µM
CC(=O)c1c(C)nc(-c2ccc(Cl)cc2)nc1N=CN(C)C	Tau fil binding 25µM
CCCn1c(-c2ccc(F)cc2)nc2c(NCCCN3CCOCC3)nc(C)nc21	none (no result: USP2a inhib)
CCOC(=O)c1cnc(-n2nc(C)cc2C)nc1Nc1ccc2c(c1)OCO2	none
COc1ccccc1NC(=O)C1=C(C)NC(SCC(=O)c2ccccc2)=C(C#N)C1c1ccco1 (configuration not stated)	none
COc1ccc(NC(=O)N2CCCC3(CCN(C(=O)c4cccn4C)CC3)C2)cc1	none
O=C(c1cccc(F)c1)N1CCC2(CC1)CN(c1ccccn1)C2	none
COc1ncc2nc(-c3ccc(Cl)cc3)c(=O)n(C[C@H]3CCCO3)c2n1	Tau fil binding inconclusive
CCCCCCCCCCCCC/C=C\[C@@H](O)[C@@H](N)CO	Tau fil binding 32µM
O=C1[C@@H]2[C@@H]3C=C[C@H]([C@@H]2C(=O)N1CN1CCSCC1)[C@@H]1[C@@H]2C(=O)N(CN4CCSCC4)C(=O)[C@@H]2[C@H]31	none (no result: USP2a inhib)
O=C1CCCC/C1=C\Nc1ccc(Cl)cn1	none
COc1ccccc1N1CCN(C[C@@H](C(=O)NC(C)(C)C)c2ccccc2)CC1	Tau fil binding inconclusive, ALOX15 inhib 16µM (no result: USP2a inhib)
CCc1cc(C(=O)COc2ccccc2F)c(O)cc1O	ALOX15 inhib 13µM
CCNc1ncc2nc(-c3cc(F)cc(F)c3)c(=O)n(C)c2n1	none
COC(=O)c1cc(-c2ccc3c(c2)OCO3)nc2ccccc12	Hsp90 Hop PPI 25µM
Nc1cc(-c2ccncc2)c[nH]c1=O	ALOX15 inhib 13µM
Cc1cc(C(=O)CSc2nnc(-c3cccnc3)n2-c2ccccc2F)c(C)n1C	ALOX15 inhib 16µM
N#CC1=C(N)Oc2n[nH]c(-c3cccs3)c2C1c1ccoc1 (configuration not stated)	ALOX15 inhib 10µM
COC(=O)CSc1nc2c(c(-c3ccco3)c1C#N)CCCC2	Tau fil binding 16µM, ALOX15 inhib 10µM
CCOC(=O)C1=C(N)n2c(s/c(=C/c3ccco3)c2=O)=C(C(=O)OC)C1c1ccco1 (configuration not stated)	Tau fil binding 3.2µM
CCOc1ccc2nc(C)cc(C(=O)O)c2c1	none
CCC(=O)/C=C/C1C(C)=CCCC1(C)C (configuration not stated)	ALOX15 inhib 25µM (no result: USP2a inhib)
Cc1cc(C(=O)OCC(=O)N2CCN(c3ccccc3)CC2)c2ccccc2n1	Tau fil binding 13µM
C=C(C)C1CCC(C)=C1COC(=O)Nc1ccccc1 (configuration not stated)	ALOX15 inhib 6.3µM (no result: Tau fil binding, USP2a inhib, Hsp90 Hop PPI)
COc1ccc(C(=O)N2CCC3(CCN(C)CC3)CC2)cc1	Tau fil binding 16µM
COc1c(O)cc2c(c1O)[C@@H]1O[C@@H](CO)[C@@H](O)[C@@H](O)[C@@H]1OC2=O	none
